In assay [1] the target is Cytochrome P450 3A4 (Homo sapiens) (UniProt P08684). Description: qHTS Assay for Inhibitors and Substrates of Cytochrome P450 3A4 (AID 884). Further: on the % scale 0 is the no-effect control and ±100 the full control effect; nearly all actives have a fitted effect of over 50% in size. A digest of the protocol:
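20 nM human CYP3A4 with 25 uM Luciferin-PPXE (at KM) in 200 mM KPO4, preincubated 10 min with compound; NADPH regeneration started a 60 min RT reaction. Luciferin detected by luminescence, normalized to 57 uM ketoconazole as full inhibition.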
Background: In qHTS, concentration-response curves come from the screen itself.

Assay [2] in a line: Confirmation and Secondary Assay for Modulators of Hemoglobin Beta Chain Splicing at IVS2 654 locus (AID 910).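 Further: HeLa cells stably carrying EGFP split by mutant beta-globin IVS2-654 intron; % of control where 0% means no effect.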 Summed up: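 HeLa cells stably expressing EGFP interrupted by β-globin IVS2-654 intron, seeded overnight in Opti-MEM/2% FCS, then treated 2 days at 37 °C. Restored splicing read as total peak GFP intensity per well by laser scanning cytometry (488 nm excitation, 500–520 nm emission); 500 nM antisense PNA as control.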

Assay [3] is described as follows: Confirmation and Secondary Assay for Modulators of Hemoglobin Beta Chain Splicing at IVS2 705 locus (AID 930).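 Further: HeLa cells stably expressing the EGFP-705 splicing reporter; GFP fluorescence per well restored by corrected splicing of the IVS2-705 intron in EGFP; % of control where 0% means no effect.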 A digest of the protocol: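 HeLa cells stably carrying EGFP interrupted by mutant beta-globin intron 2 (IVS2-705) treated 2 days at 37C with compound; 500 nM antisense PNA as control. Correct splicing read as total peak GFP intensity per well by laser-scanning cytometry.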

Assay [4] can be described thus: qHTS Assay for Lipid Storage Modulators (AID 1519; calls by dose curve; on activity change, negative = inhibition: on the % scale 0 is the no-effect control and ±100 the full control effect). Conditions: Drosophila S3 cells, BODIPY lipid droplet/cell ratio, laser cytometry, cells loaded with oleic acid; for activity change, negative = inhibition: at 57.5 µM (top of the series). A digest of the protocol: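 Cells seeded at 5,000 per well were treated with compounds over a concentration series and loaded with oleic acid (400 uM, as added). Lipid droplet fluorescence (488 nm excitation, 500-530 nm channel) was read by laser-scanning cytometry and normalized to 20 uM Triacsin C.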

Assay [5] deals with Ubiquitin carboxyl-terminal hydrolase 1 (Homo sapiens) (UniProt O94782). Description: Inhibitors of USP1/UAF1: Pilot qHTS (AID 504865).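 Further: rhodamine fluorescence freed from ubiquitin-rhodamine substrate followed over time; top concentration of the series differs between compounds; on the % scale 0 is the no-effect control and ±100 the full control effect; nearly all actives have a fitted effect of over 35% in size.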 Summed up:
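Enzyme-free wells gave the negative control, while test wells held 1nM USP1/UAF1 preincubated with compound for 15 min at room temperature. Ub-Rho at 150nM final started the reaction, and fluorescence at 480/540 nm was recorded kinetically.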

[6] abbreviates: measured here: cell count channel max response.
Setting [7] is: measured here: lipid channel max response.

Inconclusive results are not listed. Activity calls are given as the source filed them. Unless noted, the call rests on the fitted dose curve; in most records, active means well fitted curve in the direction sought with a large enough effect; inconclusive means small, poorly fitted or top-dose-only effect, or another doubt; inactive means no such curve, though single readings can be large; an effect the other way counts as inactive or inconclusive.

Sequence of Ubiquitin carboxyl-terminal hydrolase 1 (Homo sapiens) (O94782 whole entry, looked up): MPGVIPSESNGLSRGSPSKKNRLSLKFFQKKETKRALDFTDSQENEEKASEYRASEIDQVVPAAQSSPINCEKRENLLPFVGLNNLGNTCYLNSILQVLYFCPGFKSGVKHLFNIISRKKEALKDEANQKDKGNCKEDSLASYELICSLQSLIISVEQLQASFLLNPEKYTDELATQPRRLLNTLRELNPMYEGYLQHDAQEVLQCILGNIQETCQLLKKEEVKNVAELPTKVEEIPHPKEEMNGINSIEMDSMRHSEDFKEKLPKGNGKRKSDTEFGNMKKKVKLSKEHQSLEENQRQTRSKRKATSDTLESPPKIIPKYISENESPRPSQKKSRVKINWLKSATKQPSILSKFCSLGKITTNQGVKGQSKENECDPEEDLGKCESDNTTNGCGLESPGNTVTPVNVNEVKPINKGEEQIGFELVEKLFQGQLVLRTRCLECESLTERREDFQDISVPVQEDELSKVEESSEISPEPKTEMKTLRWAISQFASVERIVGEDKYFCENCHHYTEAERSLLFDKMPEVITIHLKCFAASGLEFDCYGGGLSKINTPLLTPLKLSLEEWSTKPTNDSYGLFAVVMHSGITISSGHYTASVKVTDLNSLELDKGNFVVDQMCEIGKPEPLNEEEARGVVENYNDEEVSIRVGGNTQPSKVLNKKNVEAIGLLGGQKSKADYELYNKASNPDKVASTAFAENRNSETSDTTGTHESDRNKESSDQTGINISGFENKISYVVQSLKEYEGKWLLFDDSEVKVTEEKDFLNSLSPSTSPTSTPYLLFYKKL
Sequence of Cytochrome P450 3A4 (Homo sapiens) (P08684 whole entry, looked up): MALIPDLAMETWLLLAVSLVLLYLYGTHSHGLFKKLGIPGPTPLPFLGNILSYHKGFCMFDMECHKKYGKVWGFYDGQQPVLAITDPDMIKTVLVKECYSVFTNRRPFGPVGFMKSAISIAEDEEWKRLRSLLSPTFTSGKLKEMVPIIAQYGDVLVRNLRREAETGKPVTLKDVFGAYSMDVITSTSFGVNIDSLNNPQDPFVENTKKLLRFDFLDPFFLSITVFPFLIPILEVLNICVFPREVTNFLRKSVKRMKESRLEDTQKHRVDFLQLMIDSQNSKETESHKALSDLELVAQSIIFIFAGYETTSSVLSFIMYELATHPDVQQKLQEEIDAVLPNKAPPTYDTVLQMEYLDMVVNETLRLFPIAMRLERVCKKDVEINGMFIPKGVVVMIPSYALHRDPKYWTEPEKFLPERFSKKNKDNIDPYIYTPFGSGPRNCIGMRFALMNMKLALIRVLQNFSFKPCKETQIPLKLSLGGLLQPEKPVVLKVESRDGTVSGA

For the compound `COc1cc(-c2coc3cc(OC)c(OC)c(OC)c3c2=O)cc(OC)c1OC`, the Potency entry in assay [1], in assay [2], in assay [3] and in assay [5] was “inactive” each time. For the same compound, the activity change, negative = inhibition in assay [4] is 2.36% (inactive). In addition, the max response worked out at 17.7% in assay [4] (setting [6]) and 21.5% in assay [4] (setting [7]).
In the case of `OCC1O[C@@H](OC2C(O)C(CO)O[C@@]2(CO)O[C@@H]2OC(CO)C(O)C(O)C2O)C(O)C(O)C1O` (stereo partly drawn), the Potency entry in assay [1], in assay [2], in assay [3] and in assay [5] was “inactive” throughout. Moreover, the activity change, negative = inhibition in assay [4] is 4.82% (inactive). For the same compound, the values for the max response in assay [4] (setting [6]) and in assay [4] (setting [7]) were 0.0409% and 4.57%, respectively.
Take `CC(=O)Oc1c(C)cccc1C(=O)O`: the Potency entry in assay [1], in assay [2], in assay [3] and in assay [5] was “inactive” each time. Besides, the activity change, negative = inhibition in assay [4] is 5.46% (inactive). Moreover, the max response stood at 15.6% in assay [4] (setting [6]) and 23.9% in assay [4] (setting [7]).
In the case of `CCCC(NC(C)C(=O)N1C(C(=O)O)CC2CCCCC21)C(=O)OCC` (stereo not drawn), the Potency result in assay [1], in assay [2], in assay [3] and in assay [5] was “inactive” throughout. In addition, the activity change, negative = inhibition in assay [4] is 9% (inactive). Also, the max response in assay [4] (setting [6]) amounted to 4.3%; in assay [4] (setting [7]) it was 11.7%.
Consider `O=c1cc(-c2ccccc2)oc2cc(O)c(O)cc12`, for which the Potency result in assay [1], in assay [2], in assay [3] and in assay [5] was “inactive” in each case. For the same compound, the activity change, negative = inhibition in assay [4] was -1.09% (inactive). Also, the max response in assay [4] (setting [6]) is -7.11%; in assay [4] (setting [7]), -6.23%.
Take `COc1ccccc1/C=C\C(=O)O`: the Potency entry in assay [1], in assay [2], in assay [3] and in assay [5] was “inactive” in each case. Further, the activity change, negative = inhibition in assay [4] is -2.1% (inactive). Further, the max response in assay [4] (setting [6]) and in assay [4] (setting [7]) was 4.2% in each case.
On to `COc1ccc(C2CC(=O)c3c(O)cc(O[C@H]4OC(COC5OC(C)C(O)C(O)[C@@H]5O)C(O)C(O)C4O)cc3O2)cc1O` (stereo partly drawn), for which the Potency result in assay [1], in assay [2], in assay [3] and in assay [5] was “inactive” in each case. For the same compound, the activity change, negative = inhibition in assay [4] is -1.5% (inactive). For the same compound, the max response is 1.58% in assay [4] (setting [6]) and -1.01% in assay [4] (setting [7]).
Consider `CCOC(=O)C(=O)C1(C(=O)OCC)Oc2cc(OC)cc(OC)c2C(=O)C1c1ccccc1` (stereo not drawn), for which the Potency result in assay [1], in assay [2], in assay [3] and in assay [5] was “inactive” each time. The activity change, negative = inhibition in assay [4] is 5.57% (inactive). Further, the max response was 9.96% in assay [4] (setting [6]) and 15% in assay [4] (setting [7]).
As for `CC(C)C(N)C(=O)NC(Cc1c[nH]c2ccccc12)C(=O)O` (stereo not drawn), the Potency entry in assay [1], in assay [2], in assay [3] and in assay [5] was “inactive” in each case. Further, in assay [4], the activity change, negative = inhibition is 7.82% (inactive). The max response in assay [4] (setting [6]) is 15.4%; in assay [4] (setting [7]) it was 28.4%.
As to `NCCC(=O)N[C@H](Cc1cnc[nH]1)C(=O)O`, the Potency result in assay [1], in assay [2], in assay [3] and in assay [5] was “inactive” throughout. For the same compound, in assay [4], the activity change, negative = inhibition was 4.17% (inactive). Further, the max response came out at 11.4% in assay [4] (setting [6]) and 10.9% in assay [4] (setting [7]).
In the case of `CCCCCC1C(=O)CCC1CC(=O)OC` (stereo not drawn), the Potency result in assay [1], in assay [2], in assay [3] and in assay [5] was “inactive” each time. Also, the activity change, negative = inhibition in assay [4] was 7.58% (inactive). Moreover, the max response in assay [4] (setting [6]) was found to be 6.16%; in assay [4] (setting [7]), 16%.
Consider `CC(C)CCCC(C)C1CCC2C3CC=C4CC(O)CC[C@@]4(C)C3CC[C@@]12C` (stereo partly drawn), for which the Potency result in assay [1], in assay [2], in assay [3] and in assay [5] was “inactive” in each case. Also, the activity change, negative = inhibition in assay [4] is 2.88% (inactive). Further, the max response is -11.4% in assay [4] (setting [6]) and -8.92% in assay [4] (setting [7]).
For `[N-]=[N+]=Nc1nc2c(N)ncnc2n1C1OC(CO)C(O)C1O` (stereo not drawn), the Potency entry in assay [1], in assay [2], in assay [3] and in assay [5] was “inactive” in each case. The activity change, negative = inhibition in assay [4] is -16.2% (inactive). Moreover, the max response was found to be 12.5% in assay [4] (setting [6]) and 1.58% in assay [4] (setting [7]).
`O=C(/C=C/C(=O)Oc1ccccc1C(=O)O)Oc1ccccc1C(=O)O`: the Potency entry in assay [1], in assay [2], in assay [3] and in assay [5] was “inactive” in each case. Further, the activity change, negative = inhibition in assay [4] was 7.98% (inactive). For the same compound, the max response in assay [4] (setting [6]) was found to be 4.07%; in assay [4] (setting [7]), 13.2%.
Turning to `CO[C@]1(NC(=O)C(C(=O)O)c2ccc(O)cc2)C(=O)N2C(C(=O)O)=C(CSc3nnnn3C)COC21` (stereo partly drawn), the Potency result in assay [1], in assay [2], in assay [3] and in assay [5] was “inactive” throughout. In addition, the activity change, negative = inhibition in assay [4] was 9.58% (inactive). Moreover, the max response in assay [4] (setting [6]) came to 18.1%; in assay [4] (setting [7]), 35.5%.
For `CC(CCC(=O)O)C1CCC2C3CC(O)[C@@H]4CC(O)CC[C@]4(C)C3CC[C@@]12C` (stereo partly drawn), the Potency entry in assay [1], in assay [2], in assay [3] and in assay [5] was “inactive” in each case. Moreover, the activity change, negative = inhibition in assay [4] is 6.93% (inactive). Besides, the max response was found to be 12.9% in assay [4] (setting [6]) and 20.4% in assay [4] (setting [7]).
Turning to `CC1=CC2C(C(C)C)CCC(C)(O)C2CC1` (stereo not drawn), the Potency entry in assay [1], in assay [2], in assay [3] and in assay [5] was “inactive” throughout. Besides, the activity change, negative = inhibition in assay [4] is -0.741% (inactive). The values for the max response in assay [4] (setting [6]) and in assay [4] (setting [7]) were -7.33% and -6.55%, respectively.
Take `COc1ccc(CCC(=O)c2c(O)cc(OC3OC(CO)C(O)C(O)C3O[C@@H]3OC(C)C(O)C(O)C3O)cc2O)cc1O` (stereo partly drawn): the Potency entry in assay [1], in assay [2], in assay [3] and in assay [5] was “inactive” in each case. Moreover, the activity change, negative = inhibition in assay [4] is 7.07% (inactive). In addition, the max response in assay [4] (setting [6]) was found to be 3.74%; in assay [4] (setting [7]), 14.6%.
Regarding `COc1cc2c(cc1OC)C1(O)C(=O)c3ccc(O)c(C(=O)O)c3OC1CO2` (stereo not drawn), the Potency result in assay [1], in assay [2], in assay [3] and in assay [5] was “inactive” throughout. The activity change, negative = inhibition in assay [4] is 8.88% (inactive). The max response in assay [4] (setting [6]) was 8.21%; in assay [4] (setting [7]) it was 21.1%.
As to `COC(=O)C(C)c1ccc(C(=O)c2cccs2)cc1` (stereo not drawn), the Potency result in assay [1], in assay [2], in assay [3] and in assay [5] was “inactive” throughout. The activity change, negative = inhibition in assay [4] is 9.81% (inactive). Further, the max response in assay [4] (setting [6]) was -1.55%; in assay [4] (setting [7]) it was 12.4%.
On to `COc1cc2c(cc1O)C(Cc1ccc(O)cc1)N(C)CC2` (stereo not drawn), for which the Potency entry in assay [1], in assay [2], in assay [3] and in assay [5] was “inactive” throughout. For the same compound, in assay [4], the activity change, negative = inhibition is 2.46% (inactive). The max response in assay [4] (setting [6]) was determined as 13.5%; in assay [4] (setting [7]) it was 17.7%.
In the case of `CC(C)CCCC(C)C1CCC2C3CC(=O)[C@H]4CC(O)CC[C@]4(C)C3CC[C@@]12C` (stereo partly drawn), the Potency entry in assay [1], in assay [2], in assay [3] and in assay [5] was “inactive” in each case. In assay [4], the activity change, negative = inhibition is -8.35% (inactive). The max response in assay [4] (setting [6]) was -5.43%; in assay [4] (setting [7]), -14%.
For the compound `Cc1c(O)cc(O)c2c(=O)c(-c3ccc(O)cc3)coc12`, the Potency entry in assay [1], in assay [2], in assay [3] and in assay [5] was “inactive” in each case. Also, the activity change, negative = inhibition in assay [4] is 8.55% (inactive). The max response in assay [4] (setting [6]) was 16.6%; in assay [4] (setting [7]) it was 28%.
Take `CC(=O)OCC1OC(n2cnc3c(Cl)nc(Cl)nc32)C(OC(C)=O)C1OC(C)=O` (stereo not drawn): the Potency result in assay [1], in assay [2], in assay [3] and in assay [5] was “inactive” each time. In addition, the activity change, negative = inhibition in assay [4] was -4.18% (inactive). In addition, the max response in assay [4] (setting [6]) stood at 15.8%; in assay [4] (setting [7]) it was 12.7%.

The values above are taken from PubChem BioAssay (NCATS).
